Most compounds without a hit are left out; they make up all but 9% or so of the library.
ALOX12 inh: inhibitors of human 12S-lipoxygenase ALOX12; P18054; purified 12hLO, xylenol orange hydroperoxide absorbance; Potency, µM (top dose mostly 108 µM), inactives show top-dose activity change, negative = inhibition, actives largely listed as inhibitors; actives 1.1% (n = 580,000); AID 1671190; also: % is scaled to controls: 0 for no effect and ±100 for the full control effect
Target sequence (P18054 whole entry, looked up): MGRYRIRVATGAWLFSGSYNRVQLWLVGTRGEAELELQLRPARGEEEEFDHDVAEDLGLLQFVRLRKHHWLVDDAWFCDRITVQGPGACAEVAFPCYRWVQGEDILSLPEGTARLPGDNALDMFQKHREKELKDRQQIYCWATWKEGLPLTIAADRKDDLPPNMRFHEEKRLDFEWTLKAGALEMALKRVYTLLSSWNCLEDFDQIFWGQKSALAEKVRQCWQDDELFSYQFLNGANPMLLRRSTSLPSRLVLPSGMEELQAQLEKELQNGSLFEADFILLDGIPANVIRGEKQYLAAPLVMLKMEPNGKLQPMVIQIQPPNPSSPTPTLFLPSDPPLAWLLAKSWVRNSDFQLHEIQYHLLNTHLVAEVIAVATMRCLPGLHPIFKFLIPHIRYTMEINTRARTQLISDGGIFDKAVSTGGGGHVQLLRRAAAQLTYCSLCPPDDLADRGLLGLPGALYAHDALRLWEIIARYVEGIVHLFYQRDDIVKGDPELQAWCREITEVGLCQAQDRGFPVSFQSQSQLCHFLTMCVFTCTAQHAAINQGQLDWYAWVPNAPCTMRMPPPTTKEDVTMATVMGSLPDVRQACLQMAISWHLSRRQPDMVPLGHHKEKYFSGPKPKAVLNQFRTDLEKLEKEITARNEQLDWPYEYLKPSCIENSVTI
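Purified human 12hLO (150 nM final) in 25 mM Hepes, 0.01% Triton X-100, pH 7.0 was preincubated 15 min at room temperature with compound. Then 40 uM arachidonic acid was added, 30 min. Hydroperoxide was read by Fe-XO absorbance ratio 573/405 nm.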
G9a block: G9a (human) methyltransferase inhibition. G9a H3K9 monomethylation, AlphaScreen, 2 h. Potency, µM (series often up to 102 µM), inactives show at the top dose activity, negative = inhibition, actives largely listed as inhibitors. actives 8.8% (n = 350,000). AID 504332; also: % is scaled to controls: 0 for no effect and ±100 for the full control effect; nearly all actives have a fitted effect of over 75% in size
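Chemiluminescent proximity detection of H3K9 monomethylation, read after 10 min bead incubation in the dark. Reaction: 20 nM G9a, 500 nM biotin-H3K9 peptide, 20 uM SAM cofactor, 2 h, room temperature, following 15 min enzyme-compound preincubation.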
PLK1 PBD inh: blocks phosphopeptide binding to human PLK1 polo-box domain; actives 2.8% (n = 360,000); AID 720504; Plk1 PBD binding of FITC phosphopeptide, fluorescence polarization; Potency, µM, for inactives: max response, negative = inhibition, most hits filed as inhibitors; P53350; also: series mostly up to about 57 µM; % is scaled to controls: 0 for no effect and ±100 for the full control effect; nearly all actives have a fitted effect of over 65% in size
HP1b binding inh: inhibitors of HP1-beta chromodomain binding to methylated histone tails; AlphaScreen HP1-beta / biotin-H3K9me3 peptide binding; Potency, µM (series often up to 114 µM), for the others: at the highest dose activity change, negative = inhibition, most hits filed as inhibitors; actives 0.56% (n = 390,000); P83916; AID 540317; also: nearly all actives have a fitted effect of over 70% in size
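Compound inhibition of the preformed complex between 50 nM HP1-beta and 50 nM biotinylated H3K9me3 peptide was read by AlphaScreen. Buffer was PBS pH 7.4 with 0.01% Tween-20. Incubations ran 30 min at room temperature, with 10 ug/mL donor/acceptor beads.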
JMJD2A Tudor: blocks the human JMJD2A Tudor domain; AlphaScreen JMJD2A-Tudor / H3K4me3 peptide binding; AID 504339; Potency, µM (titrated, usually from 114 µM), without a hit: at the top dose activity change, negative = inhibition, actives largely listed as inhibitors; actives 4.4% (n = 390,000); also: % is scaled to controls: 0 for no effect and ±100 for the full control effect; nearly all actives have a fitted effect of over 50% in size
BAZ2B block: inhibitors of human BAZ2B bromodomain; Q9UIF8; AlphaScreen BAZ2B-H3K14Ac peptide displacement; Potency, µM (series often up to 114 µM), inactives show top-dose activity change, negative = inhibition, hits mostly inhibitors; actives 4.4% (n = 360,000); AID 504333; also: % is scaled to controls: 0 for no effect and ±100 for the full control effect; nearly all actives have a fitted effect of over 60% in size
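In this displacement format the biotinylated H3(5-23) peptide acetylated at Lys14 serves as ligand at 50 nM, with BAZ2B at 50 nM in PBS pH 7.4 containing 0.01% Tween-20. Donor and acceptor beads are 10 ug/mL final.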
* hit, by the source's call; i = inactive; ? = inconclusive; · = no result given; [ ] = dose if it differs, or a comment. Calls follow the shape of the dose curve; as a rule, active = well fitted curve in the direction sought with a large enough effect; inconclusive = small, poorly fitted or top-dose-only effect, or another doubt; inactive = no such curve, though single readings can be large; an effect the other way counts as inactive or inconclusive. Potency is read from the fitted curve at half-maximal effect.

SMILES | ALOX12 inh | G9a block | PLK1 PBD inh | HP1b binding inh | JMJD2A Tudor | BAZ2B block
COc1cccc(/C=C2\SC(=S)N(CCCC(=O)N(CCO)c3ccccc3)C2=O)c1 | -5% | ? | 5% | -23% | 35µM* | ?
COC(=O)CN1C(=O)C(O)(CC(=O)c2ccccc2)c2ccccc21 (stereo unspecified) | 142% | -21%[12.7 µM] | -2% | 20% | -14% | -26%
Cc1ccc2nc(/C(C#N)=C/c3ccc(-c4ccc(F)cc4F)o3)[nH]c2c1 | ? | -43%[59 µM] | · | 9% | ? | ?
COc1ccc(N2CC(O)=C(c3nc(-c4ccc(F)cc4)cs3)C2=N)cc1Cl | i | 23% | -29% | -6% | 40µM* | -3%
O=C(NCc1ccccc1)C1CCC(=O)N1C1CCN(C(=O)Cc2ccccc2F)CC1 (stereo unspecified) | 22% | · | · | · | · | ·
O=C(CCc1ccccn1)N1CCCC(Nc2cccc(F)c2)C1 (stereo unspecified) | -16% | 10% | -16% | 29% | 7.1µM* | -3%
CN(C)C(=S)NC(=O)C12CC3(C)CC(C)(CC(C)(C3)C1)C2 | 127% | 22% | -1% | 36% | -21% | 1%
CCOc1ccc(-n2c(-c3ccc(C)cc3)nc3c(cnn3-c3ccccc3)c2=O)cc1 | -24% | -7%[59 µM] | · | -4% | -20% | -6%
Cc1ccc(-c2nn(-c3ccccc3)cc2C2CC(c3ccccc3)=NN2C(=O)CCC(=O)O)cc1 (stereo unspecified) | -39% | · | ? | 1% | -27% | ?
c1ccc(SCc2nnc3sc(-c4ccco4)nn23)cc1 | -20% | · | · | · | · | ·
CN(CCNC(=O)c1cn(C)c2ccc(S(=O)(=O)N3CCCC3)cc2c1=O)CCc1ccccc1 | 9% | 2.2µM* | -4% | 21% | -8% | -4%
COc1ccc2[nH]c(C(=O)Nc3ccc(F)cc3Br)cc2c1 | 117% | · | 2% | 2% | -20% | 1%
CC(C)(C)c1ccc(OCCn2cc(C(=O)C3CCCCC3)c3ccccc32)cc1 | 10% | · | · | · | · | ·
CCn1c(C)cc(O)c(C(=O)Nc2cccc(Cl)c2)c1=O | 16% | 22% | -14% | 41% | -4% | 4%
COc1ccc(OC)c(C(c2nnnn2CCc2ccccc2)N2CCN(c3ccccc3)CC2)c1 (stereo unspecified) | 0% | -11% | -1% | -18% | -35% | -38%
CCOc1ccc(-n2c(Cc3cc(=O)[nH]c(=O)[nH]3)nnc2SCC(N)=O)cc1 | -4% | 45µM* | -9% | 27% | 0% | ?
Cn1nnnc1SCC1=C(C(=O)O)N2C(=O)C(NC(=O)C3CC3c3ccccc3)C2SC1 (stereo unspecified) | -34% | ? | ? | 16% | ? | 71µM*
COc1ccc(OCC(=O)NNC(=O)Cn2c(=O)cnc3ccccc32)cc1 | -2% | 71µM* | 8% | 44% | -1% | ?
Nn1c(COc2cccc(Cl)c2)nc2ccccc2c1=O | 13% | 11%[59 µM] | -5% | 34% | -18%[57.1 µM] | 2%
Cc1cc(C)nc(Sc2nc(Sc3nc(C)cc(C)n3)nc(Sc3nc(C)cc(C)n3)n2)n1 | 7% | · | · | · | · | ·
O=C(c1ccc(F)cc1)N1CCN(c2ccc([N+](=O)[O-])c(N3CCCCC3)c2)CC1 | -9% | 28µM* | -16% | -16% | ? | ?
COc1ccc(Br)cc1C1Sc2ccccc2NC2=C1C(=O)c1ccccc12 (stereo unspecified) | -20% | -6%[59 µM] | · | 18% | -8% | ·
Cc1nnc(SCc2nc3sc(C(=O)O)c(C)c3c(=O)[nH]2)s1 | 0% | · | -21% | 3% | 32µM* | -38%
COc1ccc(Br)cc1/C=N/N1C(=O)CSC1=S | ? | 79µM* | -24% | ? | ? | ?
Cc1ccsc1/C=N/N1CCN(c2ccccc2)CC1 | -9% | 18%[2.33 µM] | 2% | -17% | ? | ?
Cc1ccc(Nc2nc(-c3sc(NC(=O)c4ccc([N+](=O)[O-])cc4)nc3C)cs2)cc1 | · | · | · | · | · | 45µM*
CC(=O)c1ccc(-c2ccc(C(=O)N3CCCc4ccccc43)o2)cc1 | -7% | 45µM* | -13% | -24% | ? | ?
CC(=O)c1c(N2CCN(Cc3ccccc3)CC2)[nH]c(-c2ccccc2)nc1=S | 40µM* | 71µM* | 1% | 14% | ? | ?

Screening data deposited in PubChem by National Center for Advancing Translational Sciences (NCATS).
